Data from PubChem BioAssay AID2685 (National Center for Advancing Translational Sciences (NCATS), 2010).
Hit rate of the full screen: of about 320,000 compounds, about 2,100 (0.66%) were called active. Roughly 53% stayed inconclusive and do not appear here. This is one part of a sample in which actives are shown more often than they occur. The call rests on the fitted dose curve; in most records, active means well fitted inhibition curve with a large enough effect in the signal ratio, with a control signal flat (not every such curve was filed as active); inconclusive means small, poorly fitted or top-dose-only effect, or effect the other way, or a change in a side signal; inactive means flat fitted curve, though single readings scatter; the % refers to the signal ratio.

Experiment: qHTS Assay for Lipid Storage Modulators in Drosophila S3 Cells;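 on cell number change: cells counted by Cell Tracker Red CMTPX staining in the red channel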
Details: BODIPY lipid droplet fluorescence, 18-24 h, cells fed with added oleic acid; cell number change: measured here: cell count max response; series mostly up to 46.1 µM
Outline: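 Drosophila S3 cells loaded with oleic acid (400 uM, as added) and compounds at several concentrations; lipid droplets imaged by 488-nm laser-scanning cytometry, 500–530 nm intensity and object ratio to cell channel. Percent activity normalized to 20 uM Triacsin C.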
Potency means the concentration at half of the fitted maximal effect.

Row | Compound | Potency | cell number change
1 | CCc1cccc(OCC(=O)Nc2ccccc2N2CCCC2)c1 | inactive | -24.4%
2 | CCn1c(SCC(=O)c2ccccc2)nc2c(c1=O)SC(C)C2 (centres undefined) | inactive | 
3 | COc1ccc(NC(C)c2ccccc2)cc1 (centres undefined) | inactive | -5.31%
4 | CC12CCC(c3c(C(=O)O)nn(-c4ccccc4)c31)C2(C)C (centres undefined) | inactive | 7.24%
5 | COc1ccc(CCNC(=O)CSc2ccc(-c3ccccc3)nn2)cc1 | inactive | 2.87%
6 | CN1C(C(=O)NCc2ccccc2)CC2Cn3c(nc4cc(Cl)c(Cl)cc43)C21 (centres undefined) | inactive | 23.6%
7 | COCCNC(=O)c1onc(CSc2nc3ccccc3[nH]2)c1C(=O)NCCOC | inactive | -7.78%
8 | O=C(Nc1ccc(Cl)c(Cl)c1)Nc1ccon1 | 10 µM (active) | 
9 | OCCN1CCN(CCSc2ccccc2)CC1 | inactive | 0.698%
10 | O=C(CCCOc1ccccc1)Nc1cccc(S(=O)(=O)N2CCCCCC2)c1 | 0.651 µM (active) | -1%
11 | CCc1ccc(-c2ccc(SCc3ccccn3)nn2)cc1 | inactive | -1.78%
12 | COc1cc(C=O)ccc1OC(=O)c1ccncc1 | inactive | -18.5%
13 | O=c1[nH]cnc2scc(-c3ccccc3)c12 | inactive | -0.547%
14 | CC(C)c1nnc(NC(=O)COc2ccccc2[N+](=O)[O-])s1 | inactive | 0.142%
15 | CCOC(=O)Cc1csc(NS(=O)(=O)c2ccc(C(F)(F)F)cc2)n1 | inactive | 3.37%
16 | O=C(NCCc1ccncc1)Nc1ccc(F)cc1 | inactive | 5.19%
17 | CCn1c(NCc2ccco2)nc2c1c(=O)n(C)c(=O)n2C | inactive | -2.38%
18 | COc1ccc2[nH]c(C(=O)O)c(CCN3C(=O)c4ccc(C(=O)O)cc4C3=O)c2c1 | inactive | 
19 | O=C(NN1CCOCC1)c1cc(-c2ccc(Br)s2)nc2ccccc12 | inactive | 18.5%
20 | COc1ccc(N(C(=O)c2snc(C(N)=O)c2N)C(C(=O)NC2CCCCC2)c2ccc(F)cc2)c(OC)c1 (centres undefined) | 13 µM (active) | 

Row | Compound | Potency | cell number change
21 | COc1ccc(OC)c(CCNC(=O)Cn2cccc2C(=O)c2ccccc2)c1 | inactive | 
22 | CC(=O)Nc1ccc(-n2c(C)nc(=O)c(-c3ccccc3)c2C)cc1 | 13 µM (active) | 13.2%
23 | Cc1csc(NC(=O)CSc2[nH]c(=O)ncc2C)n1 | inactive | 
24 | Cc1c(C(=O)OC(C)C)nnn1-c1nonc1N | inactive | 7.24%
25 | Cc1ccc(-n2c(C)cc(/C=N/NC(=O)c3ccncc3)c2C)cc1 | inactive | 
26 | CN1CCN(CC(=O)Nc2nc(-c3c[nH]c4ccccc34)cs2)CC1 | inactive | -11.4%
27 | Cc1ccc(N(CC(=O)NC2CCCCC2)S(=O)(=O)c2c(C)nn(C)c2C)cc1 | inactive | 5.73%
28 | CSc1nnc(N2C(=O)C(O)=C(C(=O)c3ccco3)C2c2ccc(F)cc2)s1 (centres undefined) | inactive | -4.48%
29 | Cc1ccc2c(c1)COc1c3ccc(C(=O)N4CCCCC4)cc3nn1-2 | inactive | -6.37%
30 | COc1ccc(NC(=O)c2cccs2)cc1 | inactive | -1.91%
31 | Cc1ccc(Nc2nc(N)nc(CN3CCN(C)CC3)n2)cc1 | 25.9 µM (active) | -12%
32 | CN1CCN(NC(=O)c2cc(-c3ccccn3)nc3ccccc23)CC1 | inactive | 28.4%
33 | Cc1cc(C)nc(OC(C(=O)O)C(OCc2ccccc2)(c2ccccc2)c2ccccc2)n1 (centres undefined) | inactive | -6.47%
34 | Nc1nc(SCc2nnc(SCC(=O)O)n2-c2ccccc2)nc2sc3c(c12)CCCC3 | 23.1 µM (active) | 3.22%
35 | CSc1nc(SCC(=O)NC(c2ccccc2)c2ccccc2)c2c3c(sc2n1)CN(C)CC3 | inactive | 7.96%
36 | COC(=O)c1c(NC(=O)c2ccccc2OC)sc(C(=O)N2CCOCC2)c1C | inactive | 4.76%
37 | Oc1ccc(/C=N/NC2=NCCCCC2)cc1 | 9.2 µM (active) | 1.27%
38 | COc1cc(C(C(=O)NC(C)(C)C)N(C(=O)CNC(=O)c2cccs2)c2ccc(C(C)C)cc2)cc(OC)c1OC (centres undefined) | inactive | 12.2%
39 | COc1ccc2nc(NC(=O)CCNC(=O)c3ccco3)sc2c1 | 8.2 µM (active) | 15.7%
40 | C/C=C/COC(=O)C1=C(C)NC(=O)NC1c1ccc2c(c1)OCO2 (centres undefined) | inactive | 9.12%

Row | Compound | Potency | cell number change
41 | O=C(COc1ccccc1)NC(NC(=S)Nc1ccccc1C(=O)O)C(Cl)(Cl)Cl (centres undefined) | inactive | -4.52%
42 | CCC(=O)N1CCc2cc(OC)c(OC)cc2C1COc1ccccc1OC (centres undefined) | inactive | -0.404%
43 | COCCCNC(=O)c1cc(OC)c(OC)c(OC)c1 | 16.4 µM (active) | -1.92%
44 | COc1ccc(/C=C2\N=C(C)N(c3ccc4ccccc4c3)C2=O)cc1OC | 5.17 µM (active) | 14.3%
45 | CN(C(=O)CSc1nnc(-c2ccc(C(C)(C)C)cc2)n1C)C1CCS(=O)(=O)C1 (centres undefined) | 10.3 µM (active) | 3.86%
46 | CC(C)CN(CC(C)C)C(=O)COn1nnc2ccc(S(=O)(=O)N3CCOCC3)cc21 | inactive | 3.81%
47 | CC(=O)Cc1nsc(NC(=O)c2ccc(-c3cc(Cl)ccc3Cl)o2)n1 | inactive | 15.1%
48 | Cn1c(=O)c(Nc2ccc(O)cc2)c2c3c(cccc31)C(=O)c1ccccc1-2 | inactive | 4.29%
49 | CCc1nc(NC(=O)c2sc(C)nc2C)sc1C(=O)OC | inactive | -8.97%
50 | COC(=O)c1ccccc1N1CCS(=O)(=O)CC1 | 16.4 µM (active) | -18.8%
51 | O=C(C1=C(O)C(=O)N(CCN2CCOCC2)C1c1ccc(F)cc1)c1cccs1 (centres undefined) | 18.4 µM (active) | -5.07%
52 | CCCc1c(O)nc(SCC(=O)O)[nH]c1=O | inactive | -0.742%
53 | CCOC(=O)c1sc(NC(=O)CSc2n[nH]c(-c3ccccc3)n2)c(C#N)c1C | inactive | 
54 | CC(=O)N1N=C(c2cccc(NS(=O)(=O)c3ccc(C)cc3)c2)CC1c1ccco1 (centres undefined) | inactive | -6.11%
55 | O=C(CSc1ncnc2ccccc12)Nc1ccc2c(c1)OCCO2 | inactive | 
56 | O=Cc1ccc(N2N=C(c3ccccc3)CC2c2ccccc2)cc1 (centres undefined) | inactive | -15.5%
57 | CC(=O)Nc1nc2cc([N+](=O)[O-])ccc2s1 | inactive | -7.82%
58 | COc1ccc(N2CCN(C(=O)CCCn3c(=O)c4cccn4c4cccnc43)CC2)cc1 | inactive | 22.2%
59 | COc1cccc(NC(=O)C2C3C=CC4(O3)C2C(=O)N(CCN2CCCCC2)C4C(=O)NC2CCCCC2C)c1 (centres undefined) | 5.8 µM (active) | 14.4%
